Experimental data: PMC8384837, “Expanding the binding specificity for RNA recognition by a PUF domain”
Where a chain is given by its changes, count along the chain named.

What was measured:
Assay in all cases: yeast three-hybrid, YBZ-1, SC-Leu-His + 0.5 mM 3-AT, 4 days
Settings in all cases: tags: N-Gal4 AD-HA kept; label: inside an RPR1-promoter hybrid RNA with tandem MS2 sites; ssRNA
PUM1 PUF domain R1-RRS = PUM1 PUF domain R1-RRS (Homo sapiens, UniProt Q14671 828-1176, S863R;Q867S)
Summary of the method: (§1)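 The interaction score is the logarithmic change in variant frequency from input to selection. It uses log2, with a pseudocount of 1 for absent variants, and frequencies came from PCR-amplified, Illumina-sequenced repeat regions. The libraries were Pumilio-1 PUF domains randomized at the three base-contacting residues per repeat, co-expressed with matching RNA elements in strain YBZ-1 (LexA–MS2 coat fusion, HIS3 reporter). Plating lasted four days on SC-Leu (input) or SC-Leu-His + 0.5 mM 3-AT (selection).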

PUM1 PUF domain R1-KSL = PUM1 PUF domain R1-KSL (Homo sapiens, UniProt Q14671 828-1176, S863K;R864S;Q867L)
Summary of the method: as §1

PUM1 PUF domain R6-SHR = target: T1, PUM1 PUF domain R6-SHR (Homo sapiens, UniProt Q14671 828-1176, N1043S;Y1044H;Q1047R)
T1 sequence: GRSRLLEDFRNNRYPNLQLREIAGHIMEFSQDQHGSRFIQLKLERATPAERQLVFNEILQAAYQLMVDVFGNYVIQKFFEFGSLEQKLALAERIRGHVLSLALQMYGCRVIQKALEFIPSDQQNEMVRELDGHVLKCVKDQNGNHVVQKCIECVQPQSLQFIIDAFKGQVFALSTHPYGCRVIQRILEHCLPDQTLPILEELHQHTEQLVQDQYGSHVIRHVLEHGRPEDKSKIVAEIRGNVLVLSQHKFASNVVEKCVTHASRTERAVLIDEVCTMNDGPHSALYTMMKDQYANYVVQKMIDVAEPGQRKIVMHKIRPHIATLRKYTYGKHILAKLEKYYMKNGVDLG
Summary of the method: as §1

PUM1 PUF domain R7-GNR = PUM1 PUF domain R7-GNR (Homo sapiens, UniProt Q14671 828-1176, S1079G;E1083R)
Summary of the method: as §1

PUM1 PUF domain R5-RGC = PUM1 PUF domain R5-RGC (Homo sapiens, UniProt Q14671 828-1176, C1007R;R1008G;Q1011C)
Summary of the method: as §1

PUM1 PUF domain R5-RSP = PUM1 PUF domain R5-RSP (Homo sapiens, UniProt Q14671 828-1176, C1007R;R1008S;Q1011P)
Summary of the method: as §1

PUM1 PUF domain R3-QPS = PUM1 PUF domain R3-QPS (Homo sapiens, UniProt Q14671 828-1176, C935Q;R936P;Q939S)
Summary of the method: as §1

PUM1 PUF domain R5-GFM = PUM1 PUF domain R5-GFM (Homo sapiens, UniProt Q14671 828-1176, C1007G;R1008F;Q1011M)
Summary of the method: as §1

PUM1 PUF domain R3-VRG = PUM1 PUF domain R3-VRG (Homo sapiens, UniProt Q14671 828-1176, C935V;Q939G)
Summary of the method: as §1

PUM1 PUF domain R3-FRW = PUM1 PUF domain R3-FRW (Homo sapiens, UniProt Q14671 828-1176, C935F;Q939W)
Summary of the method: as §1

PUM1 PUF domain R4-GNV = PUM1 PUF domain R4-GNV (Homo sapiens, UniProt Q14671 828-1176, N971G;H972N;Q975V)
Summary of the method: as §1

PUM1 PUF domain R4-CMV = PUM1 PUF domain R4-CMV (Homo sapiens, UniProt Q14671 828-1176, N971C;H972M;Q975V)
Summary of the method: as §1

PUM1 PUF domain R4-QGG = PUM1 PUF domain R4-QGG (Homo sapiens, UniProt Q14671 828-1176, N971Q;H972G;Q975G)
Summary of the method: as §1

PUM1 PUF domain R6-VYR = target: T2, PUM1 PUF domain R6-VYR (Homo sapiens, UniProt Q14671 828-1176, N1043V;Q1047R)
T2 sequence: T1 sequence with S216V, H217Y
Summary of the method: as §1

PUM1 PUF domain R5-IYM = PUM1 PUF domain R5-IYM (Homo sapiens, UniProt Q14671 828-1176, C1007I;R1008Y;Q1011M)
Summary of the method: as §1

PUM1 PUF domain R3-DFV = PUM1 PUF domain R3-DFV (Homo sapiens, UniProt Q14671 828-1176, C935D;R936F;Q939V)
Summary of the method: as §1

PUM1 PUF domain R3-SCY = PUM1 PUF domain R3-SCY (Homo sapiens, UniProt Q14671 828-1176, C935S;R936C;Q939Y)
Summary of the method: as §1

PUM1 PUF domain R6-DYQ = target: T3, PUM1 PUF domain R6-DYQ (Homo sapiens, UniProt Q14671 828-1176, N1043D)
T3 sequence: T1 sequence with S216D, H217Y, R220Q
Summary of the method: as §1

PUM1 PUF domain R8-RRN = PUM1 PUF domain R8-RRN (Homo sapiens, UniProt Q14671 828-1176, N1122R;Y1123R;Q1126N)
Summary of the method: as §1

PUM1 PUF domain R5-VHL = PUM1 PUF domain R5-VHL (Homo sapiens, UniProt Q14671 828-1176, C1007V;R1008H;Q1011L)
Summary of the method: as §1

Chain of PUM1 PUF domain R4-CMV (Q14671 828-1176 N971C/H972M/Q975V): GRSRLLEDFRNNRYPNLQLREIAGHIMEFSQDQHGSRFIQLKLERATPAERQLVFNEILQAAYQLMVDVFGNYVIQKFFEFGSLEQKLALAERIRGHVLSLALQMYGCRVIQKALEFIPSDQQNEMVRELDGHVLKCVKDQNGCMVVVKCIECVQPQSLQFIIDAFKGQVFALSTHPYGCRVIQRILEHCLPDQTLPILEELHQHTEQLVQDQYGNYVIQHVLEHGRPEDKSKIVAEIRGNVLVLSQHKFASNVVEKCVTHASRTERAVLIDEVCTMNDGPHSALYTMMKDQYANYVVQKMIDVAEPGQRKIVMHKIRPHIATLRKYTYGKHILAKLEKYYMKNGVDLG
Chain of PUM1 PUF domain R1-RRS (Q14671 828-1176 S863R/Q867S): as the sequence (Q14671 828-1176 N971C/H972M/Q975V) above, with S36R, Q40S, C144N, M145H, V148Q counted along it
Chain of PUM1 PUF domain R5-GFM (Q14671 828-1176 C1007G/R1008F/Q1011M): as the sequence (Q14671 828-1176 N971C/H972M/Q975V) above, with C144N, M145H, V148Q, C180G, R181F, Q184M counted along it
Chain of PUM1 PUF domain R4-QGG (Q14671 828-1176 N971Q/H972G/Q975G): as the sequence (Q14671 828-1176 N971C/H972M/Q975V) above, with C144Q, M145G, V148G counted along it
Chain of PUM1 PUF domain R4-GNV (Q14671 828-1176 N971G/H972N/Q975V): as the sequence (Q14671 828-1176 N971C/H972M/Q975V) above, with C144G, M145N counted along it
Chain of PUM1 PUF domain R8-RRN (Q14671 828-1176 N1122R/Y1123R/Q1126N): as the sequence (Q14671 828-1176 N971C/H972M/Q975V) above, with C144N, M145H, V148Q, N295R, Y296R, Q299N counted along it
Chain of PUM1 PUF domain R3-FRW (Q14671 828-1176 C935F/Q939W): as the sequence (Q14671 828-1176 N971C/H972M/Q975V) above, with C108F, Q112W, C144N, M145H, V148Q counted along it
Chain of PUM1 PUF domain R3-QPS (Q14671 828-1176 C935Q/R936P/Q939S): as the sequence (Q14671 828-1176 N971C/H972M/Q975V) above, with C108Q, R109P, Q112S, C144N, M145H, V148Q counted along it
Chain of PUM1 PUF domain R5-VHL (Q14671 828-1176 C1007V/R1008H/Q1011L): as the sequence (Q14671 828-1176 N971C/H972M/Q975V) above, with C144N, M145H, V148Q, C180V, R181H, Q184L counted along it
Chain of PUM1 PUF domain R1-KSL (Q14671 828-1176 S863K/R864S/Q867L): as the sequence (Q14671 828-1176 N971C/H972M/Q975V) above, with S36K, R37S, Q40L, C144N, M145H, V148Q counted along it

**Q.** “GGCUAGAACUAGUGGAUCCCCCGGCGCCCGGCGGCUCGAGCCCGGGUAAGUGUAAAUCGUCUGCAUGCCGCCGGGCGCCAUGCCUGCAGGUCGACUCUAGAAAACAUG” was tested. Which binding signal (PUM1 PUF domain R1-RRS) did it give?
**A.** 5.02 log2 enrichment (interaction score)

**Q.** What about the binding signal (PUM1 PUF domain R1-KSL) of the same sequence?
**A.** 2.8 log2 enrichment (interaction score)

**Q.** With “GGCUAGAACUAGUGGAUCCCCCGGCGCCCGGCGGCUCGAGCCCGGGUAAGUGCAAAUAGUCUGCAUGCCGCCGGGCGCCAUGCCUGCAGGUCGACUCUAGAAAACAUG” as the sequence, how does the binding signal (PUM1 PUF domain R6-SHR) read?
**A.** 5.39 log2 enrichment (interaction score)

**Q.** How did the binding signal (PUM1 PUF domain R7-GNR) turn out when “GGCUAGAACUAGUGGAUCCCCCGGCGCCCGGCGGCUCGAGCCCGGGUAAGUUUAAAUAGUCUGCAUGCCGCCGGGCGCCAUGCCUGCAGGUCGACUCUAGAAAACAUG” was run?
**A.** 2.05 log2 enrichment (interaction score)

**Q.** Which results are given for “GGCUAGAACUAGUGGAUCCCCCGGCGCCCGGCGGCUCGAGCCCGGGUAAGUGUUAAUAGUCUGCAUGCCGCCGGGCGCCAUGCCUGCAGGUCGACUCUAGAAAACAUG”?
**A.** binding signal (PUM1 PUF domain R5-RGC): 3.22 log2 enrichment (interaction score); binding signal (PUM1 PUF domain R5-RSP): 1.1 log2 enrichment (interaction score)

**Q.** “GGCUAGAACUAGUGGAUCCCCCGGCGCCCGGCGGCUCGAGCCCGGGUAAGUGUAAUUAGUCUGCAUGCCGCCGGGCGCCAUGCCUGCAGGUCGACUCUAGAAAACAUG” was tested. Which binding signal (PUM1 PUF domain R3-QPS) did it give?
**A.** 3.41 log2 enrichment (interaction score)

**Q.** With “GGCUAGAACUAGUGGAUCCCCCGGCGCCCGGCGGCUCGAGCCCGGGUAAGUGUGAAUAGUCUGCAUGCCGCCGGGCGCCAUGCCUGCAGGUCGACUCUAGAAAACAUG” as the sequence, how does the binding signal (PUM1 PUF domain R5-GFM) read?
**A.** 2.5 log2 enrichment (interaction score)

**Q.** What does the source list for “GGCUAGAACUAGUGGAUCCCCCGGCGCCCGGCGGCUCGAGCCCGGGUAAGUGUAAGUAGUCUGCAUGCCGCCGGGCGCCAUGCCUGCAGGUCGACUCUAGAAAACAUG”?
**A.** binding signal (PUM1 PUF domain R3-VRG): 0.46 log2 enrichment (interaction score); binding signal (PUM1 PUF domain R3-FRW): 4.16 log2 enrichment (interaction score)

**Q.** “GGCUAGAACUAGUGGAUCCCCCGGCGCCCGGCGGCUCGAGCCCGGGUAAGUGUAUAUAGUCUGCAUGCCGCCGGGCGCCAUGCCUGCAGGUCGACUCUAGAAAACAUG” was tested. Which binding signal (PUM1 PUF domain R4-GNV) did it give?
**A.** 2.92 log2 enrichment (interaction score)

**Q.** What about the binding signal (PUM1 PUF domain R4-CMV) of the same sequence?
**A.** 3.68 log2 enrichment (interaction score)

**Q.** What about the binding signal (PUM1 PUF domain R4-QGG) of the same sequence?
**A.** 2.98 log2 enrichment (interaction score)

**Q.** With “GGCUAGAACUAGUGGAUCCCCCGGCGCCCGGCGGCUCGAGCCCGGGUAAGUGUAAAUGGUCUGCAUGCCGCCGGGCGCCAUGCCUGCAGGUCGACUCUAGAAAACAUG” as the sequence, how does the binding signal (PUM1 PUF domain R1-RRS) read?
**A.** 2.51 log2 enrichment (interaction score)

**Q.** “GGCUAGAACUAGUGGAUCCCCCGGCGCCCGGCGGCUCGAGCCCGGGUAAGUGUCAAUAGUCUGCAUGCCGCCGGGCGCCAUGCCUGCAGGUCGACUCUAGAAAACAUG” was tested. Which binding signal (PUM1 PUF domain R5-RGC) did it give?
**A.** 1.32 log2 enrichment (interaction score)

**Q.** What about the binding signal (PUM1 PUF domain R5-RSP) of the same sequence?
**A.** 2.36 log2 enrichment (interaction score)

**Q.** Which binding signal (PUM1 PUF domain R4-GNV) does the source give for “GGCUAGAACUAGUGGAUCCCCCGGCGCCCGGCGGCUCGAGCCCGGGUAAGUGUACAUAGUCUGCAUGCCGCCGGGCGCCAUGCCUGCAGGUCGACUCUAGAAAACAUG” here?
**A.** 1.41 log2 enrichment (interaction score)

**Q.** What about the binding signal (PUM1 PUF domain R4-CMV) of the same sequence?
**A.** 1.08 log2 enrichment (interaction score)

**Q.** What about the binding signal (PUM1 PUF domain R4-QGG) of the same sequence?
**A.** 1.65 log2 enrichment (interaction score)

**Q.** Which binding signal (PUM1 PUF domain R6-VYR) does the source give for “GGCUAGAACUAGUGGAUCCCCCGGCGCCCGGCGGCUCGAGCCCGGGUAAGUGAAAAUAGUCUGCAUGCCGCCGGGCGCCAUGCCUGCAGGUCGACUCUAGAAAACAUG” here?
**A.** 6.09 log2 enrichment (interaction score)

**Q.** For “GGCUAGAACUAGUGGAUCCCCCGGCGCCCGGCGGCUCGAGCCCGGGUAAGUGUAAAUAGUCUGCAUGCCGCCGGGCGCCAUGCCUGCAGGUCGACUCUAGAAAACAUG”, which binding signal (PUM1 PUF domain R5-IYM) is on record?
**A.** 3.85 log2 enrichment (interaction score)

**Q.** What about the binding signal (PUM1 PUF domain R6-SHR) of the same sequence?
**A.** 4.81 log2 enrichment (interaction score)

**Q.** And the binding signal (PUM1 PUF domain R3-VRG)?
**A.** 3.39 log2 enrichment (interaction score)

**Q.** What about the binding signal (PUM1 PUF domain R3-DFV) of the same sequence?
**A.** 5.54 log2 enrichment (interaction score)

**Q.** What about the binding signal (PUM1 PUF domain R3-SCY) of the same sequence?
**A.** 3.56 log2 enrichment (interaction score)

**Q.** And the binding signal (PUM1 PUF domain R6-DYQ)?
**A.** 6.54 log2 enrichment (interaction score)

**Q.** What about the binding signal (PUM1 PUF domain R6-VYR) of the same sequence?
**A.** 2.97 log2 enrichment (interaction score)

**Q.** And the binding signal (PUM1 PUF domain R8-RRN)?
**A.** 2.81 log2 enrichment (interaction score)

**Q.** And the binding signal (PUM1 PUF domain R4-CMV)?
**A.** 2.52 log2 enrichment (interaction score)

**Q.** And the binding signal (PUM1 PUF domain R5-VHL)?
**A.** 2.67 log2 enrichment (interaction score)

**Q.** And the binding signal (PUM1 PUF domain R5-GFM)?
**A.** 2.5 log2 enrichment (interaction score)

**Q.** With “GGCUAGAACUAGUGGAUCCCCCGGCGCCCGGCGGCUCGAGCCCGGGUAAGUGUAAAUUGUCUGCAUGCCGCCGGGCGCCAUGCCUGCAGGUCGACUCUAGAAAACAUG” as the sequence, how does the binding signal (PUM1 PUF domain R1-RRS) read?
**A.** 3.16 log2 enrichment (interaction score)
